Compound activity from PubChem.
In the library only some 11% were active in any assay of this set; here they are far more common.
BAZ2B inh: qHTS Assay for Inhibitors of BAZ2B; actives 4.4% (n = 360,000); Bromodomain adjacent to zinc finger domain protein 2B (Homo sapiens), Q9UIF8; AID 504333, 2011; AlphaScreen BAZ2B-H3K14Ac peptide displacement; Potency, µM (titrated, usually from 114 µM), for inactives: at the top dose activity change, negative = inhibition, actives largely listed as inhibitors; note: potency is the fitted concentration of half-maximal effect; % is set by controls: 0 for no effect and ±100 for the full control effect; nearly all actives have a fitted effect of over 60% in size
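In this displacement format the biotinylated H3(5-23) peptide acetylated at Lys14 serves as ligand at 50 nM, with BAZ2B at 50 nM in PBS pH 7.4 containing 0.01% Tween-20. Donor and acceptor beads are 10 ug/mL final.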
G9a block: qHTS Assay for Inhibitors of Histone Lysine Methyltransferase G9a; Histone-lysine N-methyltransferase EHMT2 (Homo sapiens), Q96KQ7; G9a H3K9 monomethylation, AlphaScreen, 2 h; Potency, µM (series often up to 102 µM), for the others: top-dose activity, negative = inhibition, usual class: inhibitors; actives 8.8% (n = 350,000); AID 504332, 2011; note: potency is the fitted concentration of half-maximal effect; % is set by controls: 0 for no effect and ±100 for the full control effect; nearly all actives have a fitted effect of over 75% in size
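AlphaScreen read-out: biotin-H3K9 peptide (500 nM) methylation by 20 nM enzyme with 20 uM SAM, 2 h at room temperature after 15 min compound preincubation; anti-monomethyl H3K9 antibody plus donor/acceptor beads, 10 min dark.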
PI5P4K alpha inh: qHTS for Inhibitors of phosphatidylinositol 5-phosphate 4-kinase (PI5P4K); PI5P4Kalpha enzyme, ADP-Glo luminescence, 60 min; stronger effect = lower value; max response, %; actives 1.2% (n = 330,000); AID 652105, 2013; active = max response of -50% or lower; inconclusive = between -30% and -50%; inactive = -30% or higher; note: value at the top dose of about 77 µM; % is set by controls: 0 for no effect and ±100 for the full control effect
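Controls without substrate or without enzyme flank wells where PI5P4Kalpha converts substrate using 5 microM ATP (final). Incubation lasts 60 minutes at room temperature; ADP formed is read by ADP-Glo luminescence.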
JMJD2A Tudor: qHTS Assay for Inhibitors of JMJD2A-Tudor Domain. Lysine-specific demethylase 4A (Homo sapiens), O75164. AlphaScreen JMJD2A-Tudor / H3K4me3 peptide binding. Potency, µM (doses to about 114 µM), for inactives: top-dose activity change, negative = inhibition, usual class: inhibitors. actives 4.4% (n = 390,000). AID 504339, 2011; note: potency is the fitted concentration of half-maximal effect; % is set by controls: 0 for no effect and ±100 for the full control effect; nearly all actives have a fitted effect of over 50% in size
Target sequence (O75164 whole entry, looked up, the tested form may be a part): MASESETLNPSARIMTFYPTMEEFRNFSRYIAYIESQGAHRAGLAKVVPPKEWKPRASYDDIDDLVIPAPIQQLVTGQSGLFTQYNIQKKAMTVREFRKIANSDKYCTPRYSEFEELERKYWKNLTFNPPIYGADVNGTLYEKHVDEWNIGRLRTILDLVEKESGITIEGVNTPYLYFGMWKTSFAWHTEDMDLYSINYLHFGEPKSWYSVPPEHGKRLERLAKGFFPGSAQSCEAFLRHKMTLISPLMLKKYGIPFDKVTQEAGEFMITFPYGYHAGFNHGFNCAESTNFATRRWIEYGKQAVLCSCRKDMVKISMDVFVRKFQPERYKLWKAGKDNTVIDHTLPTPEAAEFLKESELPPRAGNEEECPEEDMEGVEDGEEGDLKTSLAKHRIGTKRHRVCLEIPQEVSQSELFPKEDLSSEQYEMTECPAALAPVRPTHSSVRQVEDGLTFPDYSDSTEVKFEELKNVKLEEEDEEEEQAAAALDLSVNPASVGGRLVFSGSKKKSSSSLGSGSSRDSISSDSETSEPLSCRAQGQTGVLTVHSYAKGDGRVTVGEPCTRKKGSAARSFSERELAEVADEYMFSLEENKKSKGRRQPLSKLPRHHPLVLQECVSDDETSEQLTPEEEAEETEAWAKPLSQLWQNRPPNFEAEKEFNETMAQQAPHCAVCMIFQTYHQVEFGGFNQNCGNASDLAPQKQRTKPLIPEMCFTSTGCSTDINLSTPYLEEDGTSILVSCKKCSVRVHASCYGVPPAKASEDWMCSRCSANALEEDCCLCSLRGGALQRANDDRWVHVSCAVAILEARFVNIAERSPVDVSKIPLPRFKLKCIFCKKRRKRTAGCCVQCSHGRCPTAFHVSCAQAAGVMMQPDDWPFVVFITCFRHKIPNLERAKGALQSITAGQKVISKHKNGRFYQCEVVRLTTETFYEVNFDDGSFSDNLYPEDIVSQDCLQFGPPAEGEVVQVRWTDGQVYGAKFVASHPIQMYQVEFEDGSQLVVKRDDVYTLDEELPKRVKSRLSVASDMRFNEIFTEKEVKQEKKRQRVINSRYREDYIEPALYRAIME
HP1b chromo inh: HTS for Inhibitors of HP1-beta Chromodomain Interactions with Methylated Histone Tails; Chromobox protein homolog 1 (Homo sapiens), P83916; AlphaScreen HP1-beta / biotin-H3K9me3 peptide binding; Potency, µM (titrated, usually from 114 µM), inactives show top-dose activity change, negative = inhibition, hits mostly inhibitors; actives 0.56% (n = 390,000); AID 540317, 2011; note: potency is the fitted concentration of half-maximal effect; nearly all actives have a fitted effect of over 70% in size
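AlphaScreen: HP1-beta (50 nM) preformed 30 min with biotin-H3(1-18)K9me3 peptide (50 nM) in PBS pH 7.4, 0.01% Tween-20. Compound added for 30 min at RT, then streptavidin donor/nickel chelate acceptor beads (10 ug/mL) for 30 min.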
L3MBTL1 inh: qHTS Assay for the Inhibitors of L3MBTL1; Lethal(3)malignant brain tumor-like protein 1 (Homo sapiens), Q9Y468; AlphaScreen L3MBTL1–H3K9me1 peptide binding; Potency, µM (doses to about 57.1 µM), inactives show top-dose activity, negative = inhibition, hits mostly inhibitors; actives 0.66% (n = 230,000); AID 485360, 2010; note: potency is the fitted concentration of half-maximal effect; % is set by controls: 0 for no effect and ±100 for the full control effect; nearly all actives have a fitted effect of over 60% in size
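AlphaScreen proximity signal between nickel-chelate acceptor and streptavidin donor beads (final 10 ug/mL) reports binding of 50 nM L3MBTL1 to 75 nM biotin-H3 K9me1 peptide; complex incubated with compounds 30 min at room temperature; cefsulodin titration as control.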
* marks the source's active call; other numbers are inactive results; ? = inconclusive; · = no result given; ! = not confirmed by another sample; [ ] = another dose, or the depositor's remark. Unless noted, calls come from the whole dose curve; as a rule, active = well fitted inhibition curve with a large enough effect; inconclusive = small, poorly fitted or top-dose-only effect; inactive = no such curve, though single readings can be large or run the other way.

SMILES	BAZ2B inh	G9a block	PI5P4K alpha inh	JMJD2A Tudor	HP1b chromo inh	L3MBTL1 inh
O=[N+]([O-])c1cc([N+](=O)[O-])c(Oc2ccc(F)cc2F)cc1NN1CCCCC1	?	·	0	?	0%	-5%
COc1ccc(/C(O)=C2/C(=O)C(=O)N(Cc3cccnc3)C2c2ccco2)cc1OC (stereo not given)	-2%	-8%	·	25µM*	-4%	-6%
COC(=O)CSc1nnc2n(-c3ccccc3)c(=O)c3c4c(sc3n12)COC(C(C)C)C4 (stereo not given)	7%	-43%[59 µM]	·	-5%	42%	·
C=CCn1c(C)cc(C(=O)CSc2n[nH]c(N)n2)c1C	-2%	32µM*	3	?	8%	·
CN(C)c1ncc2nc(-c3cc(F)cc(F)c3)c(=O)n(Cc3cccs3)c2n1	·	1%[12.7 µM]	·	·	·	·
CCCOc1ccc(C2C(C(=O)c3cc4ccccc4o3)=C(O)C(=O)N2c2cc(C)on2)cc1 (stereo not given)	-30%	32µM*	-17	?	9%	·
O=C(N/N=C/c1ccco1)c1cnccn1	9%	5%[59 µM]	·	?	11%	-3%
COc1ccc(-c2cn3c(C)c(C(=O)N4CCc5ccccc5C4)sc3n2)cc1	?	35µM*	-1	?	-6%	?
CCn1c(-c2cc(Br)cc(OC)c2O)nc2cc(S(=O)(=O)N(C)C)ccc21	-13%	45µM*	·	-34%	15%	-16%
CCCCCCCCCCCCCCCC[N+](C)(C)CCl	·	·	-53*	-4%	31%	·
CCOc1ccccc1NC(=O)Cn1c(=O)n(-c2ccc(C)c(C)c2)c(=O)c2c(C)c(C(=O)N(C)C)sc21	17%	?	·	-29%	45%	·
CCC(C)NC(=O)c1cccc(C)c1 (stereo not given)	0%	10%	9	-14%	1%	8%
CCOc1ccc(CCNC(=O)c2ccc(Cl)c(S(=O)(=O)N3CCOCC3)c2)cc1OCC	56µM*	56µM*	-11	?	?	-13%
O=C1C2=C(Nc3ccccc3SC2c2ccc(C(F)(F)F)cc2)c2ccccc21 (stereo not given)	·	11µM*	·	28µM*	?	·
COc1ccc(N2CCN(Cc3nnc(-c4cccc(Br)c4)o3)CC2)cc1	45µM*	11µM*	·	79µM*	?	·
Cc1ccc(CC(=O)NCc2ccc3c(c2)OCO3)cc1	4%	-2%[59 µM]	-2	-15%	11%	·
Cc1oc(-c2cccc(Cl)c2)nc1Cn1c(SCc2ccc(F)cc2)nc2cccnc21	-13%	?	·	-23%	35%	·
Cc1ccc(OC(C)C(=O)N2CC(=O)Nc3ccccc32)cc1 (stereo not given)	-8%	3.5µM*	0	-13%	23%	·
COc1cccc2c(=O)c3cccc(N)c3[nH]c12	?	25µM*	-26	6%	19%	-26%
COc1ccc(NC(=O)c2cc3ccccc3o2)cc1	-3%	1%	4	-5%	9%	3%
COC(=O)C1=C(C)N(C)C(=O)/C1=C\c1cccs1	?	?	·	?	?	-10%
CCCCn1c(N)c(N(CCC(C)C)C(=O)CSc2nnc3ccccn23)c(=O)[nH]c1=O	7%	2%[2.33 µM]	0	-1%	35%	·
CCCN1C(=O)/C(=C/c2ccccc2OCc2ccc(C(=O)O)cc2)NC1=S	-29%	?	-1	-28%	-25%	·
CCCCn1c(N2CCC(Cc3ccccc3)CC2)nc2c1c(=O)[nH]c(=O)n2C	?	?	1	50µM*	?	-14%
O=S(=O)(c1ccc(-c2ccccc2)cc1)N1CCOCC1	-5%	15%[59 µM]	-3	-19%	30%	·
SMILES	BAZ2B inh	G9a block	PI5P4K alpha inh	JMJD2A Tudor	HP1b chromo inh	L3MBTL1 inh
O=C1C(SCCO)=C(SCCO)C(=O)c2ccccc21	?	1.3µM*!	-107*	8.9µM*	?	?
O=S(=O)(Nc1nc2ccccc2nc1Nc1ccc2c(c1)OCCO2)c1cccs1	50µM*	?	·	?	-12%	-25%
COc1ccc(C(=O)N(Cc2ccccc2)Cc2ccccc2)c(O)c1	·	·	·	-12%	·	·
CCOC(=O)C1C(=O)CC(C)(O)C(C(=O)OCC)C1c1ccc(F)cc1 (stereo not given)	4%	18%[59 µM]	·	-13%	33%	·
Cc1ccc(OCC(=O)Nc2ccccc2C(=O)OCc2cc(=O)n3nc(C4CC4)sc3n2)cc1	-10%	-2%[12.7 µM]	·	3%	27%	·
Cc1c(Cc2ccc3c(c2)OCO3)sc(NC(=O)c2ccc3ccccc3c2)c1C(N)=O	-6%	6.3µM*	-7	-9%	-2%	2%
CCOc1c(Cl)cc(CNCc2ccccn2)cc1OC	56µM*	40µM*	-1	-25%	61%	-6%
Nc1n[nH]c(C2CCCCC2)n1	-15%	11%	-6	-7%	37%	-5%
OCCCn1c(CCNc2nc(-c3ccc(F)cc3)cs2)nc2cc(C(F)(F)F)ccc21	·	·	17	-35%	27%	·
CCN(CC)S(=O)(=O)c1ccc2c(c1)N(CC(=O)N1CCN(c3cccc(OC)c3)CC1)C(=O)CO2	1%	2%[59 µM]	·	-7%	49%	·
O=c1cc(-c2ccc(O)c(O)c2)oc2cc(O)c([C@@H]3O[C@H](CO)[C@@H](O)[C@H](O)[C@H]3O)c(O)c12	·	·	-5	32µM*!	11%	?
